Measured values from PubChem BioAssay (NCATS).
Several values for one entry are separate records, joined by “and”; a condition that tells them apart may be missing. Equal values may be shown once. Inconclusive results are not listed. Some compounds were tested as several samples or in several runs, with calls that do not always agree. Activity calls are given as the source filed them. Calls come from the whole dose curve; as a rule, active = well fitted activation curve with a large enough effect; inconclusive = small, poorly fitted or top-dose-only effect; inactive = no such curve, though single readings can be large or run the other way.

What follows are compounds tested against Cellular tumor antigen p53 (Homo sapiens) (UniProt P04637) (assay: Primary qHTS for small molecule compounds that upregulate eGFP-tagged delta133p53alpha (in N-terminal) cells. (AID 2060322; note: nearly all actives have a fitted effect of over 75% in size;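 for activation: series mostly up to about 56 µM; 0% = DMSO vehicle and 100% = reference activator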)). Conditions: NCI-H358 eGFP-delta133p53alpha fluorescence, 24 h; activation: hits give high values.
Sequence of Cellular tumor antigen p53 (Homo sapiens) (P04637 whole entry, looked up): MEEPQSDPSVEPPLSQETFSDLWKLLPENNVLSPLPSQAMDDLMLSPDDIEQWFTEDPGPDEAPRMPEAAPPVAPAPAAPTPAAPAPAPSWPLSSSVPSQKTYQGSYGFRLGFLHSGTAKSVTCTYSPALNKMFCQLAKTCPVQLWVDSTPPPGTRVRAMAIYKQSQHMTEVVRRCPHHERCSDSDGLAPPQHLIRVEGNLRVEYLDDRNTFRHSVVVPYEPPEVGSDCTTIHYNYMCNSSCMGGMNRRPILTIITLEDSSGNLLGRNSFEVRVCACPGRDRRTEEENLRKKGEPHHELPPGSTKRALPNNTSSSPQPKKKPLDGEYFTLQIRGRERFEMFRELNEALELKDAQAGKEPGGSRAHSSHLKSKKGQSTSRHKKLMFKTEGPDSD
Summary of the method: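 NCI-H358 cells pre-induced 24 h with 10 ng/ml doxycycline to express N-terminal eGFP-delta133p53alpha, then dosed 24 h at 37C without doxycycline; fixed, Hoechst-stained, GFP intensity by laser scanning cytometry, normalized to DMSO (0%) and 57.5 uM 5-azacytidine (100%).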
Potency is the fitted concentration of half-maximal effect.

Row | Structure (SMILES) | activation | Potency
1 | NC1(C(=O)O)CCc2cc(C(=O)O)ccc21 (configuration not stated) | 7.39% (inactive) | 
2 | C[n+]1cc2c3c(ccc2c2ccc4cc5c(cc4c21)OCO5)OCO3 |  | 1.9 µM (active) and 2.39 µM (active)
3 | O=C(/C=C/c1ccc(O)c(O)c1)OCCc1ccccc1 | -0.816% (inactive) | 
4 | Clc1ccccc1CN1CCc2sccc2C1 | 16.7% (inactive) | 17.2 µM (active)
5 | COc1cccc2c1[C@@H]1CN(CCCCn3c(=O)[nH]c4c(sc5ncc(-c6ccccc6)nc54)c3=O)C[C@@H]1CO2 | -97.6% (inactive) | 
6 | COc1ccc(-c2cc3ncc(C)n3c(Nc3ncccc3C(N)=O)n2)cc1OC | 2.48% (inactive) | 
7 | Cc1c(-c2ccc(O)cc2)n(Cc2ccc(OCCN3CCCCCC3)cc2)c2ccc(O)cc12 | -20.9% (inactive) | 38.9 µM (active)
8 | N=C(N)SCCc1cnc[nH]1 | -28.5% (inactive) | 
9 | Cc1cc2c(C(C)C)c(O)c(O)c(C=O)c2c(O)c1-c1c(C)cc2c(C(C)C)c(O)c(O)c(C=O)c2c1O | -36.4% (inactive) | 24.6 µM (active)
10 | CCCCCCCCCCCCCCCCCC(=O)OC(CC(=O)O)C[N+](C)(C)C (configuration not stated) | -37.9% (inactive) | 
11 | CCCOc1ccc2nc(NC(=O)OC)[nH]c2c1 | 62.8% (inactive) | 0.0685 µM (active)
12 | CC(=O)N(O)CCCCCNC(=O)CCC(=O)N(O)CCCCCNC(=O)CCC(=O)N(O)CCCCCN | 41.2% (inactive) | 1.36 µM (active)
13 | Cc1nc(N)sc1-c1ccnc(Nc2ccc(N3CCOCC3)cc2)n1 | -1.52% (inactive) | 26.9 µM (active)
14 | O=C(O)C1=CC(=C(c2ccc(O)c(C(=O)O)c2)c2ccc(O)c(C(=O)O)c2)C=CC1=O | -71.6% (inactive) | 
15 | C[C@H]1c2cccc(O)c2C(O)=C2C(=O)[C@]3(O)C(O)=C(C(N)=O)C(=O)[C@@H](N(C)C)[C@@H]3[C@@H](O)[C@@H]21 | -2.21% (inactive) | 15.5 µM (active) and 2.73 µM (active)
16 | Cc1nc2c(-c3cnc(N)nc3)nc(N3CCOCC3)nc2n1C(C)C | 14.3% (inactive) | 9.66 µM (active)
17 | Oc1ccc(/C=C/c2ccc(/C=C/c3ccc(O)cc3)c(Br)c2)cc1 |  | 3.38 µM (active)
18 | C=CC1(C)CC(=O)C2(O)C(C)(O1)C(OC(C)=O)C(O)C1C(C)(C)CCC(O)C12C (configuration not stated) | -19.1% (inactive) | 
19 | O=C1N=C(O)CN1/N=C/c1ccc(-c2ccc([N+](=O)[O-])cc2)o1 | 5.02% (inactive) and 6.04% (inactive) | 
20 | CCc1cccc(CC)c1NC(=O)N1Cc2[nH]nc(NC(=O)c3ccc(N4CCN(C)CC4)cc3)c2C1 | 5.63% (inactive) | 12.2 µM (active)

Row | Structure (SMILES) | activation | Potency
21 | Brc1c(Br)c(Br)c2n[nH]nc2c1Br | -52.8% (inactive) | 
22 | O=c1oc(Cl)c(Cl)c2ccccc12 | 3% (inactive) | 
23 | CCCOc1ccc(C(=O)OCCN(CC)CC)cc1N | 9.6% (inactive) | 24.3 µM (active)
24 | C[C@H](NC(=O)/C(C#N)=C/c1ccc(O)c(O)c1)c1ccccc1 | -11.2% (inactive) | 
25 | COc1ccc(Br)cc1S(=O)(=O)NC(=O)/C=C/c1ccccc1Cc1ccc2ccccc2c1 | -15.8% (inactive) | 
26 | NC1(C(=O)O)CC1 | -6.03% (inactive) | 
27 | NNc1nncc2ccccc12 | 19.2% (inactive) and 11.4% (inactive) and 5.29% (inactive) | 
28 | COc1cc2nccc(Oc3ccc(NC(=O)C4(C(=O)Nc5ccc(F)cc5)CC4)cc3)c2cc1OC | 11.6% (inactive) | 38.5 µM (active)
29 | O=c1cc(-c2ccccc2)oc2c(O)c(O)ccc12 | -43.5% (inactive) | 
30 | CC(C)[C@H](C(=O)Nc1ccc(C(=O)NO)cc1)c1ccccc1 | 66.7% (inactive) | 30.6 µM (active)
31 | COc1cc(N2CCC(O)CC2)ccc1Nc1cc(Nc2ccccc2S(=O)(=O)C(C)C)c2cc[nH]c2n1 | -59.5% (inactive) | 16.6 µM (active)
32 | OCc1cc(C(O)CNCCCCCCOCCCCc2ccccc2)ccc1O (configuration not stated) | 13.4% (inactive) and 3.4% (inactive) | 
33 | C=CCN1CCc2c(cc(O)c(O)c2Cl)C(c2ccccc2)C1 (configuration not stated) | -14.2% (inactive) | 
34 | COc1ccc(-c2cc3nccn3c(Nc3ncccc3C(N)=O)n2)cc1OC | 14.1% (inactive) | 4.78 µM (active)
35 | N#C/C(=C\c1ccc(O)c(O)c1)C(=O)NCCc1ccccc1 | -26.1% (inactive) | 
36 | COC(=O)C1=C(C)NC(C)=C(C(=O)OC)C1c1ccccc1[N+](=O)[O-] | -16.4% (inactive) and -36.9% (inactive) | 
37 | Cn1cc(C(F)(F)F)nc1-c1ccc(OCC(O)CNCCOc2ccc(O)c(C(N)=O)c2)cc1 (configuration not stated) | -30.5% (inactive) | 
38 | Cn1c2ccccc2c2c3c(c4c5ccccc5n(CCC#N)c4c21)CNC3=O | -13.5% (inactive) | 16.9 µM (active)
39 | Cc1coc2c1C(=O)C(=O)c1c-2ccc2c1CCCC2(C)C | 36.5% (inactive) | 8.49 µM (active)
40 | COc1ncnc(NS(=O)(=O)c2ccc(N)cc2)c1OC | 26.8% (inactive) | 27.3 µM (active)
